# Several values for one entry are separate records, joined by “and”; a condition that tells them apart may be missing. Identical values can stand only once. The whole screen tested about 360,000 compounds, of which about 11,000 (3.1%) were called active. Rule as the data show it: active = activity change below about -30%; inactive = the rest. Many of the other results were omitted from the sample, so actives are more common in it than they were. A structure can be active in one record and inactive in another.
# Biological target: D(1A) dopamine receptor (Homo sapiens) (UniProt P21728)
# Test: Antagonist of Human D 1 Dopamine Receptor: qHTS
# Conditions: HEK293 TREx D1 cells, calcium flux, dopamine EC80; at 10 µM; stronger effect = lower value
# Excerpt: Dopamine receptors (DARs) are involved in the etiology and/or therapy of a number of neuropsychiatric and endocrine disorders. For instance, all receptor-based antiparkinsonian drugs work via stimulating the […] DAR subtype whereas all FDA-approved antipsychotic agents are antagonists of this receptor. […] There are three different types of allosteric modulators that we are seeking, two of which will stimulate or augment receptor signaling, allosteric agonists and potentiators, while the third, allosteric antagonists, will attenuate receptor signaling. The present primary screening assay measures compound antagonism after an EC80 addition of dopamine by tracking calcium flux in a […], inducible Hek293 Trex D1 cell line. NIH Chemical Genomics Center [NCGC] NIH Molecular Libraries Probe Centers Network [MLPCN] MLPCN Grant: NS064831-01 Assay Submitter (PI): David Sibley
# Freshly passaged cells are plated in 1536 well black, clear bottom plates at a density of 4000 cells/well in 3 ul of complete media containing 1x tetracycline inducer. After an overnight incubation at 30 C in 5% CO2, cells are loaded with 2 ul of the no wash Calcium Assay Kit (ABD Bioquest) and incubated at room temperature for 30 to 90 minutes. Agonist read: A 10 cycle (1 second/cycle) baseline measurement is taken and then the FDSS online 1536 pintool delivers 23 nl of compound library (as well as dopamine controls) to the plate. The plate is measured for kinetically at 1 cycle/sec for 180 seconds. Following the 180 second read, 1 ul of an EC80 (negative modulation assay) is delivered by an onboard pipette head. Measurements are taken kinetically for an additional 180 seconds.
# % is scaled to controls: 0 for no effect and ±100 for the full control effect.
# D(1A) dopamine receptor (Homo sapiens), sequence (P21728 whole entry, looked up): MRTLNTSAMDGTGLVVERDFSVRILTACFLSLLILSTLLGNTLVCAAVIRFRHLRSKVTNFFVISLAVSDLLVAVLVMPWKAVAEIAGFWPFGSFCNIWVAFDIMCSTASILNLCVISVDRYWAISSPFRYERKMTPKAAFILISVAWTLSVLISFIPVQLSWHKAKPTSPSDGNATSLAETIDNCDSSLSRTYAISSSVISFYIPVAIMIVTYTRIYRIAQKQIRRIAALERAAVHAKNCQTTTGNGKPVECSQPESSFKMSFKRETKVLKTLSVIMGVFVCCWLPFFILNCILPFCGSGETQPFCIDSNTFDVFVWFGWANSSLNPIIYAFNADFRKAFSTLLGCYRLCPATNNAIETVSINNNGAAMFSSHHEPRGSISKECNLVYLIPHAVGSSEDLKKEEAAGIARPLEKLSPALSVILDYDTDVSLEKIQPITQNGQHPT
row,Structure (SMILES),"activity change, negative = inhibition"
1,CCOC(=O)Cn1c(=O)n(C2CCCCC2)c2nc(-c3cccc(OC)c3)nc(C(N)=O)c21,8.07% (inactive)
2,Cc1cc(OCCN2CCCC2)cc(C(C)C)c1,-2.52% (inactive)
3,COc1ccc(CCNC(=O)CCc2c(C)nc3c(c(C)nn3-c3ccc(C)c(C)c3)c2C)c(OC)c1OC,-6.08% (inactive)
4,CCN(CC)S(=O)(=O)c1ccc(NC(=O)c2cnc(C)cn2)cc1,5.26% (inactive)
5,O=C(c1ccco1)n1nc(-c2ccc(Cl)cc2)nc1NCc1ccccc1,-12.9% (inactive)
6,COc1cc(NC(=O)c2nn(-c3ccc(C)cc3)c(=O)c3c2c2ccccc2n3C)cc(OC)c1OC,-20.1% (inactive)
7,CCn1c(Cc2ccccc2)nnc1SCC(=O)Nc1ccccc1,-30.1% (active)
8,CCOc1ccc(NC(=O)c2c(NC(=O)Cc3ccccc3)sc3c2CCC(C)C3)cc1 (stereo not given),11.2% (inactive)
9,CCOC(=O)C1CCCN(C(=O)c2cncc(Br)c2)C1 (stereo not given),-9.23% (inactive)
10,COC(=O)c1sc2ncccc2c1-n1c(C)ccc1C,1.1% (inactive)
11,COc1ccccc1NC(=O)c1cc(S(=O)(=O)NCCc2ccccc2)ccc1F,-14.3% (inactive)
12,Cc1cc2n(n1)C(c1cc(C(C)(C)C)c(O)cc1O)Nc1ccccc1-2 (stereo not given),0.223% (inactive)
13,Cc1c(NC(=O)/C=C/C(=O)O)cccc1[N+](=O)[O-],-41.8% (active)
14,O=C(CC(O)(C(F)(F)F)C(F)(F)F)Nc1ccc(Cl)c(Cl)c1,-45.8% (active)
15,Cc1ccc(Cl)cc1NC(=S)N(CCN(C)C)Cc1cccs1,-0.901% (inactive)
16,COc1cc2ccccc2cc1C(=O)Nc1cccc(-c2nc3ccccc3o2)c1,-19.2% (inactive)
17,COc1cc(-n2c(C)nc3cc(C(=O)NCc4ccco4)ccc32)cc(OC)c1OC,-14.8% (inactive)
18,Cc1ccc2c(c1)N(CC(=O)NCC1CCCO1)C(=O)CO2 (stereo not given),-13.8% (inactive)
19,Oc1cc2c(cc1O)CN(C(=S)NCCc1ccc(Cl)cc1)CCC2,-90.5% (active)
20,O=C(Cc1ccc(Cl)cc1)NCc1nc(-c2ccccc2)no1,-12.9% (inactive)
21,O=C(Oc1ccc(C(=S)N2CCOCC2)cc1)c1ccc(F)cc1,-12.9% (inactive)
22,COc1cc(Cl)c(S(=O)(=O)N2CCN(Cc3ccc4c(c3)OCO4)CC2)cc1Cl,4.53% (inactive)

row,Structure (SMILES),"activity change, negative = inhibition"
1,O=C(Nc1nnc(COc2ccccc2)s1)Nc1ccccc1F,-5.26% (inactive)
2,Cc1cccc(C2c3[nH]c4ccccc4c3CCN2C(=O)c2cc(-c3cccn3C)n[nH]2)n1 (stereo not given),8.11% (inactive)
3,Cc1ccccc1CNC(=O)c1cccc(NC(=O)c2nsc3ccccc23)c1,3.86% (inactive)
4,COC(=O)c1ccc2c(c1)N(CC(=O)Nc1ccc(C)c(C)c1)C(=O)c1ccccc1S2,10.3% (inactive)
5,CN(C)CCN(C(=O)C1=COCCO1)c1nc2ccc(Cl)cc2s1,-46.4% (active)
6,Cn1c(=O)c2c(nc(Oc3ccc(C#N)cc3)n2Cc2ccc(Cl)cc2Cl)n(C)c1=O,17.3% (inactive)
7,COc1cc(OC)c(OC)cc1/C=C/c1nc2ccccc2c(=O)n1-c1ccc(Br)c(C)c1,0.553% (inactive)
8,COc1cc(NC(=O)c2cc3ccc4cccnc4c3[nH]2)cc(OC)c1OC,-1.04% (inactive)
9,COc1cc(OC)c(OC)cc1/C=C/c1nc2cc3ccccc3cc2c(=O)n1-c1ccc(F)c(Cl)c1,-0.661% (inactive)
10,O=C1CSc2ccc(S(=O)(=O)NCc3ccccc3)cc2N1,-44.7% (active)
11,CCOC(=O)c1ccc(NC(=O)CC2C(=O)N(c3ccccc3)C(=O)N2Cc2cccs2)cc1 (stereo not given),-10.5% (inactive)
12,C/C=C/C(=O)OCc1csc(CC(=O)Nc2ccccc2C)n1,-6.19% (inactive)
13,CCc1cccc(NC(=O)Cn2nc(CC)n3c(cc4cc(C)ccc43)c2=O)c1,4.91% (inactive)
14,CCCN1CCN(CCCNC(=O)Cn2nc(CC)n3c(cc4occc43)c2=O)CC1,-17.4% (inactive)
15,COc1ccc(-c2cn3c(n2)sc2cc(C(=O)Nc4ccc(F)cc4)ccc23)cc1,-1.55% (inactive)
16,CC(C)NC(=O)/C(C#N)=C\c1ccc(N(C)C)c(Br)c1,-4.83% (inactive)
17,COc1cc(OC)c(-n2cc(-c3ccc(Cl)cc3)[nH]c2=O)cc1Cl,-36.2% (active)
18,COC(=O)c1ccc(NC(=O)C(C)N2C(=O)c3ccccc3C2=O)cc1 (stereo not given),-2.2% (inactive)
19,Cc1ccc(C)n1-c1nnc(N2CCC(C(=O)NCc3ccc(F)cc3)CC2)s1,0.798% (inactive)
20,Cc1ccc(NC(=O)C(C)OC(=O)Cc2c[nH]c3ccccc23)cc1S(=O)(=O)N1CCOCC1 (stereo not given),-47.8% (active)
21,COc1ccc(N2C(=O)CSC23C(=O)N(Cc2cccc(F)c2)c2ccccc23)cc1Cl (stereo not given),-0.577% (inactive)
22,CCC(=O)N1c2ccccc2CC1C(=O)N1CCN(c2cccc(OC)c2)CC1 (stereo not given),-5.92% (inactive)

row,Structure (SMILES),"activity change, negative = inhibition"
1,O=C(Nc1c(-c2ccc(F)cc2)nc2ccccn12)c1cccc(F)c1,-0.545% (inactive)
2,COc1ccc(NC(=O)CCN2CCCC2)c(OC)c1,0.848% (inactive)
3,O=C(CSC1=Nc2ccccc2C2=NC(c3ccccc3)C(=O)N12)NCC1CCCO1 (stereo not given),-47% (active)
4,Cc1nn(C)c(Oc2ccccc2)c1CCNS(=O)(=O)c1ccc(F)cc1,-5.72% (inactive)
5,O=C(NCCCN1CCOCC1)c1ccc([N+](=O)[O-])cc1[N+](=O)[O-],-7.86% (inactive)
6,COc1ccc(NC(C(=O)Nc2cccc(C(C)=O)c2)c2ccccc2)cc1 (stereo not given),0.474% (inactive)
7,Cc1ccc(CSc2nc3cccnc3n2Cc2ccc(C(=O)NC3CC3)cc2)cc1,-0.852% (inactive)
8,N#C/C(=C\N1CCOCC1)S(=O)(=O)c1ccc(Cl)cc1,-41.8% (active)
9,COc1ccc(CN2CCCC(C(=O)c3ccc(Cl)cc3)C2)cc1Cn1cncn1 (stereo not given),-13.5% (inactive)
10,CCn1c(C)c(C)c2cc(C(=O)NCCc3cc(OC)ccc3OC)ccc21,13.1% (inactive)
11,CNc1ccc(NC(C)=O)cc1[N+](=O)[O-],-1.26% (inactive)
12,COc1ccc(CC(=O)N2CC(=O)Nc3ccc(Br)cc3C2c2ccc(F)cc2)cc1OC (stereo not given),1.32% (inactive)
13,O=C(CCn1ccc2cc(S(=O)(=O)N3CCCC3)ccc21)NCc1cccc(Cl)c1,11.5% (inactive)
14,Fc1cccc(-n2ncc3c2ncn2nc(-c4ccccc4Cl)nc32)c1,-8.03% (inactive)
15,Cc1ccc(CCNC(=O)c2ccc3c(c2)N(Cc2cc(C)ccc2C)C(=O)c2ccccc2S3=O)cc1 (stereo not given),-1.98% (inactive)
16,Cc1cc2nc(-c3ccc(NC(=O)c4cc5ccccc5o4)cc3)oc2cc1C,-20.5% (inactive)
17,CCOC(=O)c1c(C)[nH]c(CCC(=O)NCCCN2CCN(c3cc(C)ccc3C)CC2)c1C,-11.7% (inactive)
18,CCN1CCN(CC(=O)Nc2sc3c(c2C#N)CCC3)CC1,-11.5% (inactive)
19,CCc1nn(CCCN2CCN(c3cccc(Cl)c3)CC2)c(=O)n1CCOc1ccccc1,-25.8% (inactive) and -41.5% (active)
20,Cc1cc(C)cc(NC(=O)CSc2nc3nccnc3c(=O)n2CCc2c[nH]c3ccccc23)c1,1.93% (inactive)
21,CC(=O)N1c2ccc(S(=O)(=O)N3CCC(C(=O)N4CCN(c5ccccc5)CC4)CC3)cc2CC1C (stereo not given),-7.84% (inactive)
22,CCCCn1cc(S(=O)(=O)c2ccc(OCC)cc2)c(=O)c2cc(OC)c(OC)cc21,4.22% (inactive)

row,Structure (SMILES),"activity change, negative = inhibition"
1,Cc1cc(Nc2ccccc2)n(C(=O)c2ccc(N)cc2)n1,-35.8% (active)
2,Cc1oc(C)c2c(=O)cc(-c3ccc4c(c3)OCO4)cc(OC(=O)c3ccc(Cl)cc3)c12,-1.78% (inactive)
3,Cc1cc(NC(=O)Nc2ccc(Cl)cc2)n(-c2ccccc2)n1,-15.2% (inactive)
4,S=c1[nH]nc(NCCc2ccccc2)s1,0.618% (inactive)
5,O=[S+]([O-])(c1ccc2c(c1)OCCO2)N1CCN([S+](=O)([O-])c2c(Cl)cc(Cl)cc2Br)CC1,-16.4% (inactive)
6,Cn1c(=O)n(Cc2c(F)cccc2Cl)c(=O)c2c1nc1n2CCN1c1ccc(F)cc1,-4.11% (inactive)
7,COc1ccc(C(=O)OCC(=O)c2ccc(Cl)s2)c(OC)c1OC,-34.5% (active)
8,Cc1ccc(Cl)cc1-n1ncc2c(N3CCC(C(N)=O)CC3)ncnc21,-13.9% (inactive)
9,COc1ccccc1/C=C/c1nc(C#N)c(NC(C)c2ccccc2)o1 (stereo not given),4.56% (inactive)
10,OCc1ccc(OCCCOc2cccc3cccnc23)cc1,-4.17% (inactive)
11,c1ccc2c(c1)OCC(CNc1ncnc3nc[nH]c13)O2 (stereo not given),-86.7% (active)
12,COC(=O)c1scc(-c2ccccc2)c1S(=O)(=O)Nc1ccccc1,-7.67% (inactive)
13,COCCNC(=O)c1cc(-c2cccc(Cl)c2)on1,-5.13% (inactive)
14,O=C1N(Cc2ccccc2)c2ccc(Cl)cc2C1(O)c1c[nH]c2ccccc12 (stereo not given),-8.31% (inactive)
15,CCN(CC)c1cc(NC2CCCCC2)c2c3c(onc13)-c1ccccc1C2=O,8.94% (inactive)
16,O=C(Nc1ccncc1)c1ccccc1[N+](=O)[O-],-0.321% (inactive)
17,Cc1ccc(S(=O)(=O)N(CC(=O)NCc2ccco2)c2ccccc2C)cc1,-44.4% (active)
18,O=C(OCc1cc(=O)n2nc(C3CC3)sc2n1)c1ccccc1Cl,-4.47% (inactive)
19,CCCOc1ccc(C2c3c(-c4ccccc4O)n[nH]c3C(=O)N2Cc2cccnc2)cc1 (stereo not given),27.7% (inactive)

# Source: PubChem BioAssay AID504652 (National Center for Advancing Translational Sciences (NCATS), 2011)
